This passage reports binding signal results from publication PMC7862700, “An all-to-all approach to the identification of sequence-specific readers for epigenetic DNA modifications on cytosine”.

Assay in all cases: DAPPL (digital affinity profiling via proximity ligation, sequencing); 10 mM Tris-HCl pH 7.5, 50 mM NaCl, 1 mM DTT, 4% glycerol, room temperature, 30 min; GST-TFs on glutathione beads, 16-mer random dsDNA library, 0.1% formaldehyde crosslink after washing; high values mean tight binding
Holding throughout (details): protein: recombinant; tags: N-terminal GST; dsDNA, one strand shown

For one assay, the target named is ELF1 (Homo sapiens, UniProt P32519 1-619). The method in brief:
(§1)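 Human transcription factors carrying a GST fusion were produced in yeast, bound to glutathione beads, tagged with DNA barcodes and pooled together with a tag-only sample. Each pool was held with 200 nmole of a random double-stranded 16-mer DNA library in Tris/NaCl/DTT/glycerol buffer for 30 min at room temperature, then washed, crosslinked in 0.1% formaldehyde, proximity-ligated with BsaI/T4 ligase (1 h, 37 °C), PCR-amplified and sequenced on an Illumina NextSeq500. Binding signal is the read frequency of each hexamer for a given factor divided by its frequency in the tag-only sample.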

A further assay deals with T1, ELK4 (Homo sapiens, UniProt P28324-2 1-405).
T1 sequence: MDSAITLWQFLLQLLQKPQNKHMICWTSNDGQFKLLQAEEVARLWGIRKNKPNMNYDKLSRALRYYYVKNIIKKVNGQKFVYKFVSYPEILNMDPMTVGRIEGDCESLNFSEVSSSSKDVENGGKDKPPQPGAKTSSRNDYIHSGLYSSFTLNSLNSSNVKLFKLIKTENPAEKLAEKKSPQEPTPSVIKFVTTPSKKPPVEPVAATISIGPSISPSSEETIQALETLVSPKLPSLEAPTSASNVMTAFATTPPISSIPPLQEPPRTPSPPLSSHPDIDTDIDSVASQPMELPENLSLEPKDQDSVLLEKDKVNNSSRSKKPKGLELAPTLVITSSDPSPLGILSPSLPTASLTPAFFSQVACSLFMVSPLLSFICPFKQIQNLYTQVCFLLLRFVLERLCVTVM
An outline of the steps:
as §1

The target of another assay is T2, ERF (Homo sapiens, UniProt P50548 1-548).
T2 sequence: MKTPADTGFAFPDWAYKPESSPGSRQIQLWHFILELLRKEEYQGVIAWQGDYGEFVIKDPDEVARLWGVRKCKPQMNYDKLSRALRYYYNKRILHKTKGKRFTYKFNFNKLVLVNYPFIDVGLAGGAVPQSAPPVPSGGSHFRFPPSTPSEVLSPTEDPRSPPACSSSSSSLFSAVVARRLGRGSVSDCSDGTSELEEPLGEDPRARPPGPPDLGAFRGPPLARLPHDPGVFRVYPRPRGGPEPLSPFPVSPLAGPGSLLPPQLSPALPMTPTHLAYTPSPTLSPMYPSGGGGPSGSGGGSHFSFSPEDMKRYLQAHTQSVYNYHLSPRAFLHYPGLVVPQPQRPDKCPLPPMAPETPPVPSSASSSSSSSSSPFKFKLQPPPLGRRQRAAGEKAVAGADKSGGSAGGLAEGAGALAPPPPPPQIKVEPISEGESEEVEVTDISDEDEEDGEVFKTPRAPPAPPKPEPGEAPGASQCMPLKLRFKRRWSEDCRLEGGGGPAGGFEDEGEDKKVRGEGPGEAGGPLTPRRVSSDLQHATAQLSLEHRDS
An outline of the steps:
as §1

A further assay has as its target T3, ETV3L (Homo sapiens, UniProt Q6ZN32 1-361).
T3 sequence: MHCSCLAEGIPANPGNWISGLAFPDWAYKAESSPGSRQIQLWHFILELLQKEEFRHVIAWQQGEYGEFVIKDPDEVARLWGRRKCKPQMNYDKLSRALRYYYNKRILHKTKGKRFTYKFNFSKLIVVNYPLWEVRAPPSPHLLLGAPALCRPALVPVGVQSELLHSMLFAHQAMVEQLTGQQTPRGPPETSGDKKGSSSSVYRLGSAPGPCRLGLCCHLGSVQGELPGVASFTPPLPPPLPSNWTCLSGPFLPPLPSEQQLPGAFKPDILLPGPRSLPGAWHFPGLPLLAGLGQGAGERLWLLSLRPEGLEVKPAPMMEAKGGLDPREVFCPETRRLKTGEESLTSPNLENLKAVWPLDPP
The method in brief:
as §1

For the next assay, the target named is T4, ETV7 (Homo sapiens, UniProt Q9Y603 1-341).
T4 sequence: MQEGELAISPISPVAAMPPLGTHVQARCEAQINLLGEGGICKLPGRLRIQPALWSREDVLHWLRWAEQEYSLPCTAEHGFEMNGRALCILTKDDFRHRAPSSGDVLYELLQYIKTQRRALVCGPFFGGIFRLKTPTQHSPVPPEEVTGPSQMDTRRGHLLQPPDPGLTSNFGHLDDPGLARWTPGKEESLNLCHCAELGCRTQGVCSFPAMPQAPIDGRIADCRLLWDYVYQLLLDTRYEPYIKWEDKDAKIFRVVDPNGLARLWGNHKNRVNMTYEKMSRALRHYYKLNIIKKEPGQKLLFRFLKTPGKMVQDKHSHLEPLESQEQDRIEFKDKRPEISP
An outline of the steps:
as §1

The target in another assay is T5, ELK1 (Homo sapiens, UniProt P19419 1-428).
T5 sequence: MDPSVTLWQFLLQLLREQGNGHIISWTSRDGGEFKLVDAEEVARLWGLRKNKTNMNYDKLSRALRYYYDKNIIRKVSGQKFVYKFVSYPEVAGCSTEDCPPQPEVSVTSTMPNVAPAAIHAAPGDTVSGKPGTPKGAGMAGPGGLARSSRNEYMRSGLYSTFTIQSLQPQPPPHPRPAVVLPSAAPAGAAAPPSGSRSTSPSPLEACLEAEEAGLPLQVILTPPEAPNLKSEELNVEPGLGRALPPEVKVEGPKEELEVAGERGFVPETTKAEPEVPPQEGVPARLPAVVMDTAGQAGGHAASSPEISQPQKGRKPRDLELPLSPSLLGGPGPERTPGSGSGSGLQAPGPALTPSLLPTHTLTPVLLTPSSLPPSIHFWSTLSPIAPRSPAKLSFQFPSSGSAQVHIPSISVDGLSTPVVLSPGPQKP
The method in brief: as §1

Another assay has as its target T6, GABPA (Homo sapiens, UniProt Q06546 1-454).
T6 sequence: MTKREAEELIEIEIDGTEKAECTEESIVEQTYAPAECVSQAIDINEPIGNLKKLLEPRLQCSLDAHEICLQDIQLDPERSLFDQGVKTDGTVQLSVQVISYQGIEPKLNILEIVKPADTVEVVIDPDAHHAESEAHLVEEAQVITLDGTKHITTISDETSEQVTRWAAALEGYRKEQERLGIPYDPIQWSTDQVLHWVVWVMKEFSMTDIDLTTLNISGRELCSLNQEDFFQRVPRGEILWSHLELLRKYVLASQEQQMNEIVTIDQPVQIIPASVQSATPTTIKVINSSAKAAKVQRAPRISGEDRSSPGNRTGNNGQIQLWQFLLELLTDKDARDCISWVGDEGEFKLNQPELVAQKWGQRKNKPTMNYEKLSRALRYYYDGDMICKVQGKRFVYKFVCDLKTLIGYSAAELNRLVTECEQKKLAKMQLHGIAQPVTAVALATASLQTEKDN
An outline of the steps: as §1

A further assay concerns the target T7, EHF (Homo sapiens, UniProt Q9NZC4 1-300).
T7 sequence: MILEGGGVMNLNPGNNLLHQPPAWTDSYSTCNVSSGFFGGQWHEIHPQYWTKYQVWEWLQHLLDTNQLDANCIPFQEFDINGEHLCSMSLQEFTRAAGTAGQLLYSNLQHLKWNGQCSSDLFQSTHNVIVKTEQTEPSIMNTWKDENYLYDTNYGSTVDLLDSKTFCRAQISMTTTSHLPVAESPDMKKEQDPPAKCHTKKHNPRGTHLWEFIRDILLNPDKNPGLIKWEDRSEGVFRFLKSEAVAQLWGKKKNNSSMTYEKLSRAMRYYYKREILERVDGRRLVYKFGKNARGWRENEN
An outline of the steps: as §1

A further assay has as its target T8, ETV2 (Homo sapiens, UniProt O00321 1-342).
T8 sequence: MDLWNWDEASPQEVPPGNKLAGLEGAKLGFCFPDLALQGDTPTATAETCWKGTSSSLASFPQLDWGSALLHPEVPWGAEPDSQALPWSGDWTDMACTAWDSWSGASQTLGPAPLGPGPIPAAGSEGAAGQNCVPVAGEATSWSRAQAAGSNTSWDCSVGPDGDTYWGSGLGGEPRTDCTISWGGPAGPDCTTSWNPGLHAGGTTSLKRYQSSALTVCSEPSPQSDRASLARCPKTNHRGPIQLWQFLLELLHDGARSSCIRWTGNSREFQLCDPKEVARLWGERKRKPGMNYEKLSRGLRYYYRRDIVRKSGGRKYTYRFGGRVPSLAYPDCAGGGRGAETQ
An outline of the steps:
as §1

Another assay has as its target T9, ELF3 (Homo sapiens, UniProt P78545 1-371).
T9 sequence: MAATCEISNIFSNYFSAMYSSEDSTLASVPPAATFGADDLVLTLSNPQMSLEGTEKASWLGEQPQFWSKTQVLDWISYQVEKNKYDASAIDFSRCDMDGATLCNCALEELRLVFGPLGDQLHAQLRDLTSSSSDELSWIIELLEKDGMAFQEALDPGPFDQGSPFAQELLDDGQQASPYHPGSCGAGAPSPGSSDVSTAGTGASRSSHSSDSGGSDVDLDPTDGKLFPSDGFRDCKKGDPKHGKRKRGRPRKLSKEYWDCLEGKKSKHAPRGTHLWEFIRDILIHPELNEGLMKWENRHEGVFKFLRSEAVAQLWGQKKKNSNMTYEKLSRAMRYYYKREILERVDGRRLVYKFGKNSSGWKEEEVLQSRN
An outline of the steps: as §1

In another assay the target is ETV1 (Homo sapiens, UniProt P50549 1-477). The method in brief:
as §1

The target of another assay is T10, SPDEF (Homo sapiens, UniProt O95238 1-335).
T10 sequence: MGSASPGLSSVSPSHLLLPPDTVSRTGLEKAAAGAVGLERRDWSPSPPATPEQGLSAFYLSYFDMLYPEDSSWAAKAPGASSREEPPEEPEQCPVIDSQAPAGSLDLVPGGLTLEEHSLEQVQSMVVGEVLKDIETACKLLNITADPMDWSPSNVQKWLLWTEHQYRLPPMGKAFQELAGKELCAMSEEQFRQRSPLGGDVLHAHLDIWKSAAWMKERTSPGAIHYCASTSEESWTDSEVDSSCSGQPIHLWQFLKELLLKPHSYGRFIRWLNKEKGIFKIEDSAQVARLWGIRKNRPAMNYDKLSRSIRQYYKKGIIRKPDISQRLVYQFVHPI
An outline of the steps: as §1

The next assay addresses T11, ELK3 (Homo sapiens, UniProt P41970 1-407).
T11 sequence: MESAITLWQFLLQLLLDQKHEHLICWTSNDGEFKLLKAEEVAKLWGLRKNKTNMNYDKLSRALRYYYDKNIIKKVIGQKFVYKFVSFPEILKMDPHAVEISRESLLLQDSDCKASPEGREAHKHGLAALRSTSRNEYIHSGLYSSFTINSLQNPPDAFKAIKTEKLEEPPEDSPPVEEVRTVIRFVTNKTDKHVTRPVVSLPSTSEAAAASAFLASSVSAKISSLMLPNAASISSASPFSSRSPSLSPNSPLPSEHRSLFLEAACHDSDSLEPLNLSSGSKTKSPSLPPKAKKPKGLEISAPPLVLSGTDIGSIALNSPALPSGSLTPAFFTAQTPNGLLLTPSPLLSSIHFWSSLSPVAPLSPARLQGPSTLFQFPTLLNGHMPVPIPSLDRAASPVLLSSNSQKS
An outline of the steps:
as §1

Another assay deals with T12, FEV (Homo sapiens, UniProt Q99581 1-238).
T12 sequence: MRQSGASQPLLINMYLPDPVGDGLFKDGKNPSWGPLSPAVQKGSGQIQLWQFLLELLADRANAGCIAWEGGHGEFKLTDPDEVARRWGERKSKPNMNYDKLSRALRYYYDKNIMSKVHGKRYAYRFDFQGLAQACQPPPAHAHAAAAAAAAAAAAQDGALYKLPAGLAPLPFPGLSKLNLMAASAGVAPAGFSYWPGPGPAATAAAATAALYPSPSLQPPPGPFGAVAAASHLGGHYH
The method in brief:
as §1

Chain of ELF1 (P32519 whole entry, the tested form may be a part): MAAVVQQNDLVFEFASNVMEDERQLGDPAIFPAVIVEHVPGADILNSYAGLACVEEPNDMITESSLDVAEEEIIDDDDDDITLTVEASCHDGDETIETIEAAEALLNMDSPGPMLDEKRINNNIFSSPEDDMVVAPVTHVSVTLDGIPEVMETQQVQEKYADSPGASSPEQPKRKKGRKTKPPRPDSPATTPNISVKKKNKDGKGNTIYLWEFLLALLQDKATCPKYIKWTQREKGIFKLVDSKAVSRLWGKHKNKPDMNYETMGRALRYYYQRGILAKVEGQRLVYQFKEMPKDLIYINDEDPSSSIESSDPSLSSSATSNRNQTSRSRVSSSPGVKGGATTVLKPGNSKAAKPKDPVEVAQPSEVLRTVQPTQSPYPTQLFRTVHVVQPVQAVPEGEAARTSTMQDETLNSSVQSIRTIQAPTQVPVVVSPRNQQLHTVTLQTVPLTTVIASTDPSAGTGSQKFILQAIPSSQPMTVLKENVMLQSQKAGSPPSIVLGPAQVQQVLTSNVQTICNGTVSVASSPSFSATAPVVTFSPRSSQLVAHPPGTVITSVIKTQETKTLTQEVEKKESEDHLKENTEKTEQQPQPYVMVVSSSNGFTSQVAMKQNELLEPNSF
Chain of ETV1 (P50549 whole entry): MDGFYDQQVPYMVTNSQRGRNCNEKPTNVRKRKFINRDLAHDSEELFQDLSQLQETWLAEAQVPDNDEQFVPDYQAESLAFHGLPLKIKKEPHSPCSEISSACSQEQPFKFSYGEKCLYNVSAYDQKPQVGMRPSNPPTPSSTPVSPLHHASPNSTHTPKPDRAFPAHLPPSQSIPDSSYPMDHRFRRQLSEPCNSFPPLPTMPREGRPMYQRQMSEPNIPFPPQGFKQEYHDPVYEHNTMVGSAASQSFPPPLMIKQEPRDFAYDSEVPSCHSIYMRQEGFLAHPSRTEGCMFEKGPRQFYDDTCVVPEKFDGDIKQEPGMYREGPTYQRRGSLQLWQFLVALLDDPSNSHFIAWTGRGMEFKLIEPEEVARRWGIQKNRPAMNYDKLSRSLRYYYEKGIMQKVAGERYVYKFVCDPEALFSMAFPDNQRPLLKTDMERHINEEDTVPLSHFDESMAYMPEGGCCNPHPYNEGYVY

As for ACACAG, the binding signal with ELF1 is 1.05 fold enrichment (6-mer frequency, TF over GST control); in the assay with ELK4 it was 1.12 fold enrichment (6-mer frequency, TF over GST control); with ERF, 1.04 fold enrichment (6-mer frequency, TF over GST control); in the assay with ETV3L it was 1.05 fold enrichment (6-mer frequency, TF over GST control); with ETV7, 1.13 fold enrichment (6-mer frequency, TF over GST control).

On to GACCAA, for which the binding signal in the assay with ELK1 was 1.05 fold enrichment (6-mer frequency, TF over GST control); with GABPA, 1.04 fold enrichment (6-mer frequency, TF over GST control); with ELF1 it was 1.02 fold enrichment (6-mer frequency, TF over GST control); in the assay with ELK4, 1.01 fold enrichment (6-mer frequency, TF over GST control).

As for GATACC, the binding signal is 1.04 fold enrichment (6-mer frequency, TF over GST control) with ELF1; 1 fold enrichment (6-mer frequency, TF over GST control) with EHF; 1.01 fold enrichment (6-mer frequency, TF over GST control) with ELK4; 1 fold enrichment (6-mer frequency, TF over GST control) with ETV2; 1 fold enrichment (6-mer frequency, TF over GST control) with ELF3; 1 fold enrichment (6-mer frequency, TF over GST control) in the assay with ETV1. Also, the binding signal in the assay with SPDEF is 1.04 fold enrichment (6-mer frequency, TF over GST control).

Consider TGAACG, for which the binding signal was 1.01 fold enrichment (6-mer frequency, TF over GST control) in the assay with ELF1; 1.06 fold enrichment (6-mer frequency, TF over GST control) in the assay with ELK3; 1.02 fold enrichment (6-mer frequency, TF over GST control) with ELK4; 1.02 fold enrichment (6-mer frequency, TF over GST control) with ETV2; 1.16 fold enrichment (6-mer frequency, TF over GST control) in the assay with ELF3; 1.02 fold enrichment (6-mer frequency, TF over GST control) with ETV1.

As for CGGTCC, the binding signal was 1.03 fold enrichment (6-mer frequency, TF over GST control) with ELK3; 1.06 fold enrichment (6-mer frequency, TF over GST control) with FEV; 1.08 fold enrichment (6-mer frequency, TF over GST control) with ELK4; 1.04 fold enrichment (6-mer frequency, TF over GST control) with SPDEF.
